The panel holds about 83,000 compounds, 20% with a hit somewhere; the sample as a whole holds those more often.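 Single-dose data. Exposure time 48 hours. Values below 10 considered active.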 Unmarked numbers belong to inactive results. The source made the active and inactive calls.
Experiments:
Assay in all cases: NCI-60 one-dose screen, 48 h (100 = growth as untreated, 0 = no growth, -100 = all killed)
Settings in all cases: 10 µM unless noted
[1] = system: HCT-15 colon
[2] = system: HT29 colon
[3] = system: SNB-75 CNS
[4] = system: SNB-19 CNS
[5] = system: U251 CNS
[6] = system: PC-3 prostate
[7] = system: SK-MEL-5 melanoma
[8] = system: UACC-62 melanoma
[9] = system: LOX IMVI melanoma
[10] = system: SK-MEL-28 melanoma
[11] = system: SK-MEL-2 melanoma
[12] = system: EKVX NSCLC
[13] = system: SN12C renal
[14] = system: UO-31 renal
[15] = system: TK-10 renal
[16] = system: ACHN renal
[17] = system: CAKI-1 renal
[18] = system: A498 renal
[19] = system: CCRF-CEM leukemia
[20] = system: MOLT-4 leukemia

SMILES | growth [1] | growth [2] | growth [3] | growth [4] | growth [5] | growth [6] | growth [7] | growth [8] | growth [9] | growth [10] | growth [11] | growth [12] | growth [13] | growth [14] | growth [15] | growth [16] | growth [17] | growth [18] | growth [19] | growth [20]
Cc1ccc(-c2cc3nc(C(Cl)Cl)nc(-c4cccs4)n3n2)cc1 | 61.7% | 39.2% | 110% | 63.8% | 39.4% | 66.5% | 96.8% | 78.9% | 96.2% | 87.4% | 105% | 66.3% | 85.9% | 70.7% | 141% | 21% | 55.6% | 84.3% | 104% | 98.6%
Cn1cc(CNc2nc3ccc(OC/C(=C/F)CN)cc3o2)ccc1=O | 103% | 111% | 110% | 98% | 106% | 107% | 104% | 95.1% | 98.2% | 99.4% | 114% | 98.4% | 99.8% | 93.1% | 107% | 105% | 91% | 102% | 107% | 104%
CCO/C=N/C1=C(C#N)C(c2ccc(Cl)cc2)c2sc3c(CC)cccc3c2O1 (stereo not given) | 23.3% | 10.7% | -5.34% (active) | 24.1% | 20% | 16.5% | 20.5% | 15.8% | 29.9% | 61.2% | 38.8% | 47.8% | 36.3% | 39.5% | 60.6% | 40.9% | 40.6% | 2.43% (active) | 16.1% | 23.6%
CC(c1ccccc1)N1CSc2nc3ncncc3n2C1 (stereo not given) | 37.3% | 30.4% | 51.5% | 99.5% | 70.6% | 42.4% | 49.3% | 20.6% | 10.1% | 96.9% | 57.2% | 84.8% | 68.8% | 47.6% | 42.6% | 45.2% | 27.2% | 85.8% | 23.1% | 18.2%
NS(=O)(=O)c1ccc(Nc2nc(N/N=C/c3ccc(Cl)cc3)nc(Nc3ccccc3)n2)cc1 | 76.4% | 34.2% | 94.3% | 81.8% | 54.6% | 51.7% | 69.1% | 74.9% | 60.4% | 75.3% | 81.7% | 76.6% | 81.6% | 82.1% | 103% | 90.1% | 62.1% | 76.3% | 19.4% | 1.53% (active)
CCOC(=O)C1=NNC(c2ccc(Cl)cc2)C1C(=O)N1C(=S)NC(=O)C1CC(C)C (stereo not given) | 105% | 116% | 100% | 98.3% | 105% | 96.8% | 106% | 94.2% | 103% | 103% | 110% | 84.5% | 99.4% | 81.4% | 164% | 93.3% | 85.2% | 95% | 100% | 89.5%
NC(N)=Nc1ccc(Oc2cccc(Oc3ccc(Cl)c(C(F)(F)F)c3)c2)cn1 | -83.7% (active) | -68.4% (active) | 73.3% | -84.5% (active) | -82.2% (active) | -93.8% (active) | 14.3% | -77.5% (active) | -88.6% (active) | -29.4% (active) | -36.3% (active) | -7.2% (active) | -86.6% (active) | 49.7% | -27.1% (active) | -99.7% (active) | 9.01% (active) | 15.1% | -29.8% (active) | -48.7% (active)
C=C1CC[C@@H]2[C@](C)(CO)[C@H](O)CC[C@@]2(C)[C@@H]1C/C(O)=C1\CCOC1=O | 90.9% | 96.5% | 96.4% | 97.9% | 88.2% | 99.7% | 101% | 88.9% | 72.9% | 108% | 103% | 102% | 86.8% | 99.4% | 114% | 101% | 101% | 94.4% | 60.2% | 104%
Nc1ccccc1NC(=O)c1ccc(NC(=O)C/C=C/c2cccnc2)cn1 | 21.4% | 12.9% | 29.4% | 33.1% | 15.6% | 31.6% | -75.9% (active) | 0.71% (active) | 1.78% (active) | -34% (active) | 15.9% | 52.9% | 25.2% | 0.829% (active) | 17.4% | 26.1% | 29.2% | -35.3% (active) | 15.8% | 17.3%
CCCCCc1ccc(S(=O)(=O)Nc2cccc(-c3csc(NC(=O)CNCCN(C)C)n3)c2)cc1 | 26.5% | 53.9% | 87.5% | 90.4% | 69.4% | 64.7% | 73.2% | 102% | 33.2% | 90.6% | 108% | 81.4% | 91.2% | 74.8% | 112% | 96.4% | 86.8% | 76.9% | 63.5% | 61.8%
COc1ccc(NC(=O)Nc2ccc3c(ccn3C(=O)c3cccc(F)c3)c2)cc1 | 71.6% | 64% | 44% | 80.8% | 54.4% | 77.4% | 76.6% | 65.9% | 57% | 87.2% | 94.5% | 88% | 50.7% | 94.1% | 103% | 53.9% | 90.1% | 88.7% | 56.3% | 73.2%
O=C(Nc1ccc(F)c(F)c1)c1cc(-c2ccc(F)cc2F)ccc1O | 2.24% (active) | 88.6% | -0.285% (active) | 12.5% | 11.4% | 8.32% (active) | -79.9% (active) | -18.3% (active) | 2.89% (active) | 20% | -11.3% (active) | 8.23% (active) | -1.95% (active) | -12.5% (active) | 14.2% | 2% (active) | -18.8% (active) | -53.2% (active) | 15.2% | 2.67% (active)
O=S(=O)(NCCNc1nccc(-n2cnc3ccccc32)n1)c1ccc(Br)cc1 | 95.7% | 97.2% | 74.1% | 101% | 98.6% | 93.8% | 89.1% | 82.8% | 99.1% | 108% | 108% | 83.4% | 91.5% | 79.8% | 103% | 93.6% | 81.5% | 76.3% | 101% | 95.9%
O=C(CSc1nc2ccccc2c(=O)n1-c1ccccc1)Nc1cccc(C(=O)/C=C/c2ccccc2Cl)c1 | 92.7% | 102% | 85.6% | 93.3% | 97.7% | 99.4% | 99.3% | 95.5% | 103% | 107% | 105% | 99.4% | 102% | 90.7% | 138% | 103% | 95.9% | 116% | 113% | 106%
CCn1c(SCC(=O)Nc2cccc(C(=O)/C=C/c3cc(OC)c(OC)c(OC)c3)c2)nc2ccccc2c1=O | -13.9% (active) | 1.12% (active) | -4.22% (active) | 39.9% | 30.1% | 46.8% | 33.9% | 41.2% | -73.6% (active) | 77% | 109% | 68.6% | 37.6% | 37.5% | 132% | 41.7% | 45.4% | 71.3% | 4.6% (active) | 22.4%

— PubChem BioAssay (NCI)
